About 7,900 targets were measured; listed, in parts, are those with a hit and a random draw of the rest. About 0.6% of all pairs of compound and target were hits.
Tests used:
Assay in all cases: log2 fold change, soluble protein after heating vs DMSO (PISA); higher = thermal stabilisation; K562 cells, 10 uM, 30 min; active = over 0.2 and 3.5 SD of the protein, either way, in both replicates (recomputed)
[1] = compound: CC1=C(C=C(C=C1)NC(=O)C2=CC(=CC=C2)C(C)(C)C#N)NC3=CC4=C(C=C3)N=CN(C4=O)C
Method in brief: (§1)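 Soluble protein was defined as the supernatant after 21,000xg for 90 min. It came from K562 cells at 2×10^6 cells/mL given 10 μM compound for 30 min, heated in aliquots for 3 min across 48°C-58°C, pooled, and extracted in PBS with 0.5% NP-40 at 4°C, and was quantified by TMTpro 16plex LC-MS/MS with equalised channel sums. Thermal stability against control samples, from duplicates, is reported as log2 fold change.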

[2] = compound: CC1=C(C=C(C=C1)NC(=O)C2=CC(=CC=C2)N(C)C)NC(=O)C3=CC=C(C=C3)O
Method in brief: as §1

[3] = compound: CC1=CC=C(C=C1)SC2=C3C=C(SC3=CN=C2)C(=O)N
Method in brief: as §1

[4] = compound: CC1=NC(=CC=C1)C2=C(N=C(N2)C(C)(C)C)C3=CC4=NC=CN=C4C=C3
Method in brief: as §1

Nexturastat A = compound: CCCCN(Cc1ccc(C(=O)NO)cc1)C(=O)Nc1ccccc1 [Nexturastat A]
Method in brief: as §1

vemurafenib = compound: CCCS(=O)(=O)Nc1ccc(F)c(C(=O)c2c[nH]c3ncc(-c4ccc(Cl)cc4)cc23)c1F [vemurafenib]
Method in brief: as §1

[5] = compound: CCCS(=O)(=O)Nc1ccc(F)c(C(=O)c2c[nH]c3ncc(Cl)cc23)c1F
Method in brief: as §1

[6] = compound: CCCc1cc(C)[nH]c(=O)c1CNC(=O)c1cc(-c2ccnc(N3CCN(C)CC3)c2)cc2c1cnn2C(C)C
Method in brief: as §1

givinostat = compound: CCN(CC)Cc1ccc2cc(COC(=O)Nc3ccc(C(=O)NO)cc3)ccc2c1 [givinostat]
Method in brief: as §1

barasertib = compound: CCN(CCCOc1ccc2c(Nc3cc(CC(=O)Nc4cccc(F)c4)[nH]n3)ncnc2c1)CCOP(=O)(O)O [barasertib]
Method in brief: as §1

Measured: log2 fold change

PPP2R5C isoform 5 (UniProt Q13362)
inactive: [1] 0.001 | [2] -0.045 | [3] 0.012 | [4] 0.052 | Nexturastat A -0.171 | vemurafenib 0.066 | [5] 0.038 | [6] 0.032 | givinostat 0.059 | barasertib 0.018

PSMD3 (UniProt O43242)
inactive: [1] 0.023 | [2] 0.022 | [3] -0.052 | [4] -0.024 | Nexturastat A 0.065 | vemurafenib -0.06 | [5] -0.032 | [6] 0.034 | givinostat -0.028 | barasertib -0.066

PECAM1 (UniProt P16284)
inactive: [1] -0.092 | [2] -0.019 | [3] -0.013 | [4] -0.113 | Nexturastat A 0.068 | vemurafenib -0.049 | [5] 0.004 | [6] -0.015 | givinostat 0.01 | barasertib 0.028

PYGB (UniProt P11216)
inactive: [2] 0.015 | [3] 0.008 | [4] 0.005 | Nexturastat A -0.074 | vemurafenib 0.009 | [5] -0.023 | [6] -0.044 | givinostat 0.012 | barasertib 0.001
active: [1] -0.284

PSMC4 (UniProt P43686)
inactive: [1] 0.016 | [2] 0.013 | [3] -0.049 | [4] -0.036 | Nexturastat A 0.03 | vemurafenib -0.066 | [5] -0.083 | [6] 0.084 | givinostat -0.059 | barasertib -0.042

POMK (UniProt Q9H5K3)
inactive: [1] 0.029 | [2] -0.018 | [3] 0.028 | [4] 0 | Nexturastat A -0.01 | vemurafenib 0.04 | [5] 0.041 | [6] 0 | givinostat 0.002 | barasertib 0.11

PDE4DIP isoform 4 (UniProt Q5VU43)
Chain of UniProt Q5VU43 (Q5VU43 whole entry, looked up): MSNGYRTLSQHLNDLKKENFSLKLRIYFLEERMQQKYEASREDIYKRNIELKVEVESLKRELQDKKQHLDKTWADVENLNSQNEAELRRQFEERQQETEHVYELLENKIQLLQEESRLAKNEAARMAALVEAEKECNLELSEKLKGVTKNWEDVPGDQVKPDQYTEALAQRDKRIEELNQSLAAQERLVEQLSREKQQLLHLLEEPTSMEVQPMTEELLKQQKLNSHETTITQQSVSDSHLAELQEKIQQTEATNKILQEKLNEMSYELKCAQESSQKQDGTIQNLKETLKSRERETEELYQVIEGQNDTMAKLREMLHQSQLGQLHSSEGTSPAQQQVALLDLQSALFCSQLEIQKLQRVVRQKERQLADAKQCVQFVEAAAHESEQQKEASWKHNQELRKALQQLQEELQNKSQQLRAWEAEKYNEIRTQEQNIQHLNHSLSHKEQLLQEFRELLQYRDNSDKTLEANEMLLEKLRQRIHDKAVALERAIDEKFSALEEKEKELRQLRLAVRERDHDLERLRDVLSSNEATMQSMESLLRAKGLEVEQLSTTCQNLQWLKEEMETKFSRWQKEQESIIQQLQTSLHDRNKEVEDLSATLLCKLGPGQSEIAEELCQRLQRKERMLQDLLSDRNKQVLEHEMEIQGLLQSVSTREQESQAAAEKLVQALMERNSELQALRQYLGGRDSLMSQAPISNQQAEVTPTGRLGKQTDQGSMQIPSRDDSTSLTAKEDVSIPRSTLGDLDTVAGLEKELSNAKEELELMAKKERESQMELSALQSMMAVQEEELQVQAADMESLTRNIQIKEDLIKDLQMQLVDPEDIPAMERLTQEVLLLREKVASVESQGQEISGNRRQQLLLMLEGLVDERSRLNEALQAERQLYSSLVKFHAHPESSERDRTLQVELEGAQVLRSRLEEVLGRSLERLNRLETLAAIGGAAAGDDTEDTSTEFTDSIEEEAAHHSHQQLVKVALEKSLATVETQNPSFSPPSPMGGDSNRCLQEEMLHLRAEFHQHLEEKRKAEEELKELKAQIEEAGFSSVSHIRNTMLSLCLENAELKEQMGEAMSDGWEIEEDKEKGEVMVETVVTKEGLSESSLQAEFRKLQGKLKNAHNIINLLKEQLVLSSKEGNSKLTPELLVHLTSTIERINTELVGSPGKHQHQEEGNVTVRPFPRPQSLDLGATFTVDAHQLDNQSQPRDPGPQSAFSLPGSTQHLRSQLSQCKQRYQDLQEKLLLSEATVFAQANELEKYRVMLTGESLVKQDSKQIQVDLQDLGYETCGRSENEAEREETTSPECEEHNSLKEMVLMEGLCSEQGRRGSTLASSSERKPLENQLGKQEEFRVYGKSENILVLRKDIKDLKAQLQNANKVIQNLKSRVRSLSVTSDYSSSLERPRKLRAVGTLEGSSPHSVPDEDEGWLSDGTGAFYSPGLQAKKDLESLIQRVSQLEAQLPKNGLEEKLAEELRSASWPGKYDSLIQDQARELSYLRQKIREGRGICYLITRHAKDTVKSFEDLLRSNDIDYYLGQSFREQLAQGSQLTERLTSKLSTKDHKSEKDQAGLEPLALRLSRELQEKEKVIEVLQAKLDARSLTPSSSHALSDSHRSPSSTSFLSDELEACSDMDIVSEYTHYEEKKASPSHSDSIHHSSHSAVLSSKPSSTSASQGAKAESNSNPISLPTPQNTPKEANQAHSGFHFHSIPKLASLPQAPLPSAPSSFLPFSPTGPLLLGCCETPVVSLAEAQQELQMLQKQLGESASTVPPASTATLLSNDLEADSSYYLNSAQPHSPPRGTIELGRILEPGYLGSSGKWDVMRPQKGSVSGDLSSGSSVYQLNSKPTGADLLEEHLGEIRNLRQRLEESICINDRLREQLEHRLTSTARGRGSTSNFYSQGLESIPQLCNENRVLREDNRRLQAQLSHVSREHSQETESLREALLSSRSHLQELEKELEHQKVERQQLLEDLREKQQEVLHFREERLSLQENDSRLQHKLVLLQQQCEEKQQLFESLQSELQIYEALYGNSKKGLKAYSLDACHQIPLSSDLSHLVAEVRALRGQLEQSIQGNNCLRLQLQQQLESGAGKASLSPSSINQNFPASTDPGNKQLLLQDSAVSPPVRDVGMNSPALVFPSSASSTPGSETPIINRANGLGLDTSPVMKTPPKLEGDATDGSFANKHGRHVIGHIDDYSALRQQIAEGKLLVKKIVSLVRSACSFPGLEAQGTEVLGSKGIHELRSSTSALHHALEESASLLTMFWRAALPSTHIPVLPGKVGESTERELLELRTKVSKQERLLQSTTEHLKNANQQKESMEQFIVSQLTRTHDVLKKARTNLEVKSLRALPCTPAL
inactive: [1] -0.027 | [2] -0.049 | [3] -0.012 | [4] -0.044 | vemurafenib -0.034 | [5] -0.01 | [6] -0.023 | givinostat 0.021 | barasertib 0.083
active: Nexturastat A 0.358

PKN2 (UniProt Q16513)
Chain of UniProt Q16513 (Q16513 whole entry, looked up): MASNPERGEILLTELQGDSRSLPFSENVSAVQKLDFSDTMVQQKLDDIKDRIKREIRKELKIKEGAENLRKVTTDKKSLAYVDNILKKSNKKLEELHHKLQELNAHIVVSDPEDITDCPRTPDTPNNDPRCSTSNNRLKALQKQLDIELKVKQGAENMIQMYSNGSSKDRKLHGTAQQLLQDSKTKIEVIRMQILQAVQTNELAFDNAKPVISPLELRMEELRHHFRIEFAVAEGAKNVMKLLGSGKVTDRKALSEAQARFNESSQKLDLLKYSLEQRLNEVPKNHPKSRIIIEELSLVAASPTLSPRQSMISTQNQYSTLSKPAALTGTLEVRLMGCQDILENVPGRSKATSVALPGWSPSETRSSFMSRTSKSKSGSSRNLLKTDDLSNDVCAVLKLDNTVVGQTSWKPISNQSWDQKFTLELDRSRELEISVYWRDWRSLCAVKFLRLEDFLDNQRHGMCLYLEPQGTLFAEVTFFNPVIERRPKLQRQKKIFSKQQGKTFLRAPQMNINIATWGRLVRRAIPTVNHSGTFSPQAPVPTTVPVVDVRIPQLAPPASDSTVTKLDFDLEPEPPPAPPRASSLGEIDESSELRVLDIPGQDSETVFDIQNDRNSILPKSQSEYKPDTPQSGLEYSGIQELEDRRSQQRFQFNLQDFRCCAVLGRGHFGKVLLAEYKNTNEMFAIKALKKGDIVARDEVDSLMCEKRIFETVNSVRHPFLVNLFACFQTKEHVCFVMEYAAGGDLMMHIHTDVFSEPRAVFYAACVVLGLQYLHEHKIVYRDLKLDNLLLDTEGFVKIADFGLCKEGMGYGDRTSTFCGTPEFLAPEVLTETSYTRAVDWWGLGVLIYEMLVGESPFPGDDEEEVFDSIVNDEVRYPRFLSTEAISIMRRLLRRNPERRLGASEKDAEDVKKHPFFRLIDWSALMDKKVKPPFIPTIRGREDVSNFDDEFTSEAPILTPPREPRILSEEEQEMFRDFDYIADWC
inactive: [1] 0.104 | [2] -0.005 | [3] 0.018 | [4] -0.012 | Nexturastat A 0.042 | vemurafenib 0.05 | [5] 0.086 | [6] 0.032 | givinostat 0.034 | barasertib 0.106

PIK3CB (UniProt P42338)
inactive: [1] -0.034 | [2] -0.009 | [3] 0.024 | [4] 0.054 | Nexturastat A 0.013 | vemurafenib 0.022 | [5] -0.001 | [6] -0.041 | givinostat 0.052 | barasertib 0.077

PCYT1A (UniProt P49585)
inactive: [1] -0.049 | [2] -0.038 | [3] -0.045 | [4] 0.035 | Nexturastat A -0.034 | vemurafenib 0.052 | [5] 0.043 | [6] -0.092 | givinostat -0.024 | barasertib 0.044

PDCD2L (UniProt Q9BRP1)
inactive: [1] -0.001 | [2] -0.104 | [3] 0.052 | [4] 0.068 | Nexturastat A 0 | vemurafenib -0.038 | [5] 0.079 | [6] 0.045 | givinostat -0.088 | barasertib 0.069

PATL1 (UniProt Q86TB9)
inactive: [1] 0.038 | [2] 0.031 | [3] -0.025 | [4] -0.064 | Nexturastat A 0.123 | vemurafenib -0.118 | [5] 0.005 | [6] 0.1 | givinostat 0.039 | barasertib 0.014

PLSCR1 (UniProt O15162)
inactive: [1] 0.13 | [2] 0.06 | [3] 0.025 | [4] -0.002 | Nexturastat A 0.008 | vemurafenib -0.05 | [5] 0.088 | [6] -0.101 | givinostat -0.033 | barasertib -0.104

PTP4A1 (UniProt Q93096)
Chain of UniProt Q93096 (Q93096 whole entry, looked up): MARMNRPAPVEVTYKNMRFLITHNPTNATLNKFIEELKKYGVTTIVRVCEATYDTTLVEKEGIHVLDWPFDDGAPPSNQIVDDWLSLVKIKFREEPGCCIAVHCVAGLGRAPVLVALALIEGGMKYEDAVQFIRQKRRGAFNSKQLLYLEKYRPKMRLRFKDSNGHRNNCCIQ
inactive: [1] -0.007 | [2] -0.005 | [3] 0.023 | [4] 0.023 | Nexturastat A 0.002 | vemurafenib 0 | [5] 0.062 | [6] -0.024 | givinostat -0.003 | barasertib 0.035

POLR2M (UniProt P0CAP2)
inactive: [1] 0.007 | [2] -0.014 | [3] 0.027 | [4] 0 | Nexturastat A -0.019 | vemurafenib 0.021 | [5] -0.062 | [6] 0 | givinostat -0.031 | barasertib -0.009

PIP4K2A (UniProt P48426)
inactive: [1] -0.027 | [2] -0.061 | [3] 0.017 | [4] -0.005 | Nexturastat A -0.051 | vemurafenib -0.044 | [5] 0.004 | [6] -0.01 | givinostat -0.052 | barasertib 0.022

PDCD6 (UniProt O75340)
Chain of UniProt O75340 (O75340 whole entry, looked up): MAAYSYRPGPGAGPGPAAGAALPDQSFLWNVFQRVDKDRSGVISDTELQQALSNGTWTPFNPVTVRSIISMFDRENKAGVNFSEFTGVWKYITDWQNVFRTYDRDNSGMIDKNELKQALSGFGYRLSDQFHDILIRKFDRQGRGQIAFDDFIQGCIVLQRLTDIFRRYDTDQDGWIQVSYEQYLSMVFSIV
inactive: [1] 0.013 | [2] 0.039 | [3] -0.001 | [4] 0.032 | Nexturastat A -0.032 | vemurafenib -0.025 | [5] 0.023 | [6] -0.089 | givinostat -0.017 | barasertib 0.004

PRKAR1A (UniProt P10644)
inactive: [1] 0.15 | [2] -0.051 | [3] 0.059 | [4] -0.103 | Nexturastat A 0.053 | vemurafenib -0.028 | [5] -0.085 | [6] 0.203 | givinostat 0.055 | barasertib -0.01

PSMD12 (UniProt O00232)
Chain of UniProt O00232 (O00232 whole entry, looked up): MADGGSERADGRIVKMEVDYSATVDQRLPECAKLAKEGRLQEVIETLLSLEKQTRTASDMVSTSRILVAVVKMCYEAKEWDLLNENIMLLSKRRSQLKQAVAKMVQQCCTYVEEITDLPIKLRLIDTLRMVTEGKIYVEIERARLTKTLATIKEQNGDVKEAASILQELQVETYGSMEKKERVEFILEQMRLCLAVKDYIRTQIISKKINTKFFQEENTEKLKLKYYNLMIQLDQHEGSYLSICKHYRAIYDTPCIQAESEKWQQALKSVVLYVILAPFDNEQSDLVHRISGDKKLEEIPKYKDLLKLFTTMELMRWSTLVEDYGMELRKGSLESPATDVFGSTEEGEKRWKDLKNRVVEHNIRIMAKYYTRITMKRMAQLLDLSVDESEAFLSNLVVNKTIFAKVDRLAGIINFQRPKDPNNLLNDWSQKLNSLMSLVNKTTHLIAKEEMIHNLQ
inactive: [1] 0.066 | [2] -0.004 | [3] -0.005 | [4] -0.011 | Nexturastat A 0.047 | vemurafenib -0.031 | [5] 0.009 | [6] 0.052 | givinostat -0.002 | barasertib -0.044

PSMD6 (UniProt Q15008)
inactive: [1] -0.007 | [2] -0.004 | [3] -0.045 | [4] -0.045 | Nexturastat A 0.108 | vemurafenib -0.055 | [5] -0.014 | [6] 0.01 | givinostat -0.034 | barasertib -0.012

POLR3D (UniProt P05423)
inactive: [1] -0.078 | [2] 0.014 | [3] -0.01 | [4] -0.023 | Nexturastat A 0.153 | vemurafenib 0.03 | [5] 0.055 | [6] 0.104 | givinostat 0.065 | barasertib 0.098

QKI (UniProt Q96PU8)
inactive: [1] 0.05 | [2] -0.037 | [3] 0.019 | [4] 0.036 | Nexturastat A -0.109 | vemurafenib 0.033 | [5] 0.084 | [6] -0.045 | givinostat 0.023 | barasertib -0.003

PTRHD1 (UniProt Q6GMV3)
inactive: [1] -0.051 | [2] -0.098 | [3] 0.017 | [4] 0.022 | Nexturastat A 0.074 | vemurafenib 0.059 | [5] -0.024 | [6] -0.024 | givinostat -0.008 | barasertib 0.034

PPP4R3B (UniProt Q5MIZ7)
inactive: [1] 0.006 | [2] 0.014 | [3] 0.008 | [4] 0.024 | Nexturastat A -0.063 | vemurafenib 0.017 | [5] 0.009 | [6] -0.017 | givinostat 0.049 | barasertib 0.029

PPIL1 (UniProt Q9Y3C6)
Chain of UniProt Q9Y3C6 (Q9Y3C6 whole entry, looked up): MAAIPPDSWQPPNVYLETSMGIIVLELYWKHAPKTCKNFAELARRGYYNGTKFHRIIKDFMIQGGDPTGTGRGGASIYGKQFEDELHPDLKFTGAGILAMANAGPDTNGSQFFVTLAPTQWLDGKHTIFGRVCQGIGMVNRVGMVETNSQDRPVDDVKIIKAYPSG
inactive: [1] -0.002 | [2] 0.023 | [3] 0 | [4] -0.024 | Nexturastat A 0.025 | vemurafenib -0.045 | [5] 0.027 | [6] -0.016 | givinostat -0.038 | barasertib 0.033

PSMD8 (UniProt P48556)
inactive: [1] 0.044 | [2] 0.047 | [3] -0.056 | [4] -0.045 | Nexturastat A 0.128 | vemurafenib -0.082 | [5] -0.073 | [6] 0.022 | givinostat -0.04 | barasertib -0.034

PSMC5 (UniProt P62195)
inactive: [1] 0.014 | [2] 0.011 | [3] -0.029 | [4] -0.05 | Nexturastat A 0.003 | vemurafenib -0.048 | [5] -0.053 | [6] 0.032 | givinostat -0.082 | barasertib -0.034

PRPF3 (UniProt O43395)
inactive: [1] 0.05 | [2] -0.025 | [3] 0.038 | [4] 0.117 | Nexturastat A -0.087 | vemurafenib 0.1 | [5] 0.081 | [6] -0.005 | givinostat 0.086 | barasertib 0.028

PRKAB2 (UniProt O43741)
Chain of UniProt O43741 (O43741 whole entry, looked up): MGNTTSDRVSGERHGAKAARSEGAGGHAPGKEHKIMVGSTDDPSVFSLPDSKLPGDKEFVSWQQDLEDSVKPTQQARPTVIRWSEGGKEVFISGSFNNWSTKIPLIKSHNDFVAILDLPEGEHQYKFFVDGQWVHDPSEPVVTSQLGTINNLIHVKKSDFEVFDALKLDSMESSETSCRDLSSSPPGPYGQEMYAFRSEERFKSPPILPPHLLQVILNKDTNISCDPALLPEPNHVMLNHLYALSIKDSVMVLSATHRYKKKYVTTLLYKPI
inactive: [1] 0.122 | [2] -0.015 | [3] 0.106 | [4] 0.118 | Nexturastat A -0.079 | vemurafenib 0.074 | [5] 0.177 | [6] -0.18 | givinostat 0.027 | barasertib 0.067

PSMC6 (UniProt P62333)
Chain of UniProt P62333 (P62333 whole entry, looked up): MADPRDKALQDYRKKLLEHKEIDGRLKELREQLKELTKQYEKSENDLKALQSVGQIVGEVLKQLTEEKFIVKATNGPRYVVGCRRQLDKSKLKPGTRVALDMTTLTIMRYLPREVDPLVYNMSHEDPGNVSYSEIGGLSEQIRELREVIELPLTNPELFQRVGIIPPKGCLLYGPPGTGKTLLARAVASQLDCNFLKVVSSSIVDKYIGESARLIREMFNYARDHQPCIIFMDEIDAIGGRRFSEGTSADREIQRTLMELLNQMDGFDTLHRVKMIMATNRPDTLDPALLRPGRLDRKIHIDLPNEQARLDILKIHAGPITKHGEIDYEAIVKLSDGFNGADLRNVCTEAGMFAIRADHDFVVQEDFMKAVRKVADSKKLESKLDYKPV
inactive: [1] 0 | [2] 0.022 | [3] -0.034 | [4] -0.043 | Nexturastat A 0.034 | vemurafenib -0.067 | [5] -0.069 | [6] 0.01 | givinostat -0.081 | barasertib -0.055

Reference: the supplement of paper PMC10849652
